Assay [1] deals with T1, Mitogen-activated protein kinase 12 (Homo sapiens) (UniProt P53778).
T1 sequence (whole entry): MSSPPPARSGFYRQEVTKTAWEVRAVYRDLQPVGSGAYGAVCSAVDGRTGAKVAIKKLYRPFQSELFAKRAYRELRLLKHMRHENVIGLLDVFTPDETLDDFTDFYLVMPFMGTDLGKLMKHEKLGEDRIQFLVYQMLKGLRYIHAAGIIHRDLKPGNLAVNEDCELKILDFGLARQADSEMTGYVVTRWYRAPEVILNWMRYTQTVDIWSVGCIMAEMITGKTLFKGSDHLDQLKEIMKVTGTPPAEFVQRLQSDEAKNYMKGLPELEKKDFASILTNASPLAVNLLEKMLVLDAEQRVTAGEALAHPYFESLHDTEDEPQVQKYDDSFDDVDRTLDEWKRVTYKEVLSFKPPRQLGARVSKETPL
To be noted: at 1 µM.

Assay [2] concerns the target T1, Mitogen-activated protein kinase 12 (Homo sapiens). To be noted: at 10 µM.

Regarding `c1ccc(-c2cnc(Nc3ccc(OCCN4CCCC4)cc3)s2)cc1`, the residual activity in assay [1] was found to be 115%; in assay [2], 100%.

Consider `O=C1NC(=O)C(c2cn(CCCn3ccnc3)c3ccccc23)=C1Nc1ccccc1`, for which the residual activity in assay [1] came out at 104%; in assay [2], 100%.

`CNc1cc2c(Nc3cccc(Br)c3)ncnc2cn1`: the figures for the residual activity in assay [1] and in assay [2] were 105% and 95%, respectively.

Consider `Cc1nc(-c2ccccc2)c(-c2ccncc2)o1`, for which the results for the residual activity in assay [1] and in assay [2] were 106% and 103%, respectively.

Take `CC(=O)O/N=C1\C(=C2\C(=O)Nc3cc(Br)ccc32)Nc2ccccc21`: the residual activity in assay [1] worked out at 94%; in assay [2], 92%.

Regarding `O=C(Nc1cccc(Nc2cc(Nc3cccc(C(F)(F)F)c3)ncn2)c1)C1CC1`, the residual activity in assay [1] was found to be 94%; in assay [2], 92%.

In the case of `CC(C)c1nn(-c2c(Cl)cccc2Cl)c2nc(Cc3ccc(OCCO)cc3)[nH]c(=O)c12`, the residual activity is 105% in assay [1] and 101% in assay [2].

Regarding `CC(C)n1cnc2/c(=N/c3cccc(Cl)c3)nc(NCCO)[nH]c21`, the results for the residual activity in assay [1] and in assay [2] were 96% and 99%, respectively.

In the case of `CC[n+]1c(/C=C/N(C)c2ccccc2)n(-c2ccccc2)c2ccc(-c3nc4ccccc4s3)cc21`, the figures for the residual activity in assay [1] and in assay [2] were 111% and 94%, respectively.

For `O=C1NC(=O)c2c1c1c3ccccc3[nH]c1c1[nH]c3cc(Br)ccc3c21`, the residual activity turned out to be 96% in assay [1] and 88% in assay [2].

In the case of `CCC(=O)Nc1ccc2ncnc(Nc3cccc(Br)c3)c2c1`, the residual activity in assay [1] was 101%; in assay [2] it was 93%.

For the compound `COc1cc2ncnc(Nc3cccc(Cl)c3)c2cc1OC`, the residual activity in assay [1] came out at 116%; in assay [2], 103%.

For the compound `Cc1ccc(S(=O)(=O)/C=C/C#N)cc1`, the residual activity in assay [1] and in assay [2] was 92% in each case.

Regarding `CN(C)CCCn1cc(C2=C(c3c[nH]c4ccccc34)C(=O)NC2=O)c2ccccc21`, the residual activity in assay [1] was 125%; in assay [2], 131%.

Turning to `CO[C@@H]1[C@H](N(C)C(=O)c2ccccc2)C[C@H]2O[C@]1(C)n1c3ccccc3c3c4c(c5c6ccccc6n2c5c31)C(=O)NC4`, the residual activity in assay [1] was found to be 104%; in assay [2], 87%.

Take `NCCNc1ncc(C(N)=O)c(Nc2cccc(C(F)(F)F)c2)n1`: the residual activity in assay [1] worked out at 103%; in assay [2] it was 106%.

Regarding `Ic1cccc(CSc2nnc(-c3ccncc3)o2)c1`, the residual activity was 88% in assay [1] and 93% in assay [2].

`NC(=O)c1ccc2[nH]c(-c3ccc(Oc4ccc(Cl)cc4)cc3)nc2c1`: the residual activity in assay [1] worked out at 93%; in assay [2], 92%.

On to `O=C1NC(=O)c2c1c1c3ccccc3[nH]c1n1cncc21`, for which the residual activity in assay [1] was 95%; in assay [2], 87%.

Take `O=C1c2ccccc2-[n+]2ccc3c([nH]c4ccccc43)c21`: the residual activity is 89% in assay [1] and 100% in assay [2].

Consider `CCN(CC)CCCCN1c2ccccc2Oc2ccc(Cl)cc21`, for which the residual activity in assay [1] was 131%; in assay [2], 100%.

With `O=c1cc(N2CCOCC2)oc2c1ccc1ccccc12`, the residual activity in assay [1] came out at 104%; in assay [2], 90%.

Turning to `O=C1C(Cl)=C(N2C(=O)CCC2=O)C(=O)c2ccccc21`, the residual activity worked out at 96% in assay [1] and 99% in assay [2].

In the case of `COc1cccc(-c2cc(=O)c3ccccc3o2)c1N`, the values for the residual activity in assay [1] and in assay [2] were 102% and 96%, respectively.

As to `Cc1cc2ncc(-c3ccccc3)nc2cc1C`, the residual activity in assay [1] and in assay [2] was 100% each time.

Turning to `O=C(O)/C=C/c1cc(Br)c(Br)c(Br)c1Br`, the residual activity in assay [1] is 110%; in assay [2] it was 90%.

On to `O=C(c1ccccc1)c1ccc(N2CCOCC2)cc1O`, for which the residual activity in assay [1] and in assay [2] was 100% each time.

With `Cn1c2ccccc2c2c3c(c4c5ccccc5n(CCC#N)c4c21)CNC3=O`, the residual activity in assay [1] and in assay [2] was 61% each time.

On to `O=c1cc(-c2cccc3c2Sc2ccccc2S3)oc(N2CCOCC2)c1`, for which the residual activity worked out at 104% in assay [1] and 101% in assay [2].

Take `c1ccc2c(-c3ccncc3)c[nH]c2c1`: the residual activity in assay [1] is 100%; in assay [2], 94%.

As to `Cc1ccc(NC2=CC(=O)c3sc(C)nc3C2=O)cc1`, the residual activity came to 87% in assay [1] and 102% in assay [2].

`Nc1nc(Nc2ccc(S(N)(=O)=O)cc2)nn1C(=O)c1c(F)cccc1F`: in assay [2], the residual activity worked out at 67%.

As to `COc1cc2nccc(Oc3ccc(NC(=S)NC(=O)c4ccccc4C)cc3)c2cc1OC`, the residual activity was determined as 99% in assay [1] and 94% in assay [2].

As for `Nc1ncnc2c1c(-c1ccc(Oc3ccccc3)cc1)cn2C1CCCC1`, the residual activity in assay [1] was found to be 99%; in assay [2], 97%.

On to `N#CC(C#N)=C(N)/C(C#N)=C/c1ccc(O)cc1`, for which the residual activity in assay [2] was determined as 92%.

On to `O=C(O)c1ccc2c3c1cccc3c(=O)n1c3ccccc3nc21`, for which the residual activity in assay [1] worked out at 106%; in assay [2] it was 102%.

For the compound `COc1ccc(OC)c2c(=S)c3ccccc3[nH]c12`, the residual activity in assay [1] was determined as 95%; in assay [2], 91%.

Regarding `CO[C@H]1C[C@@H]2CC[C@@H](C)[C@@](O)(O2)C(=O)C(=O)N2CCCC[C@H]2C(=O)O[C@H]([C@H](C)C[C@@H]2CC[C@@H](O)[C@H](OC)C2)CC(=O)[C@H](C)/C=C(\C)[C@@H](O)[C@@H](OC)C(=O)[C@H](C)C[C@H](C)/C=C/C=C/C=C/1C`, the residual activity in assay [1] was 95%; in assay [2], 94%.

`COc1cc2ncnc(N3CCN(C(=O)Nc4ccc(Oc5ccccc5)cc4)CC3)c2cc1OC`: the residual activity in assay [1] was determined as 93%; in assay [2], 99%.

Turning to `Nc1n[nH]c2nnc(-c3c(-c4ccccc4)nn4ccccc34)cc12`, the residual activity in assay [1] is 91%; in assay [2] it was 69%.

As to `O=Nc1c(-c2c(O)[nH]c3ccccc23)[nH]c2ccccc12`, the residual activity in assay [1] came to 95%; in assay [2] it was 84%.

Take `CCCCc1c(-c2ccc(OC)cc2)[nH]c2nccnc12`: the residual activity in assay [1] came out at 103%; in assay [2] it was 112%.

For the compound `O=C1NC(=O)C(c2c[nH]c3ccccc23)=C1c1c[nH]c2ccccc12`, the residual activity was found to be 99% in assay [1] and 51% in assay [2].

Turning to `Oc1c2ccccc2c2c3c(cccc13)N=N2`, the residual activity was determined as 82% in assay [1] and 61% in assay [2].

For `O=[N+]([O-])c1ccc(-c2nc(-c3ccc(F)cc3)c(-c3ccncc3)[nH]2)cc1`, the residual activity turned out to be 101% in assay [1] and 93% in assay [2].

As for `Oc1n[nH]c2nnc(-c3c(-c4ccccc4)nn4ccccc34)cc12`, the residual activity turned out to be 96% in assay [1] and 90% in assay [2].

For the compound `Oc1cccc(-c2nc(N3CCOCC3)c3oc4ncccc4c3n2)c1`, in assay [2], the residual activity stood at 86%.

`N#C/C(=C1/Nc2ccccc2S1)c1ccnc(NCCc2cccnc2)n1`: the residual activity in assay [1] amounted to 96%; in assay [2] it was 72%.

Consider `O=c1c2ccccc2[nH]c(=S)n1CCN1CCC(=C(c2ccc(F)cc2)c2ccc(F)cc2)CC1`, for which the residual activity was 115% in assay [1] and 90% in assay [2].

The values above are taken from ChEMBL document CHEMBL2218924, “A broad activity screen in support of a chemogenomic map for kinase signalling research and drug discovery” (Biochem J, 2013).
